In PubChem BioAssay:
Calls of active or inactive are those of the source.

Legend:
[1] = test system: PRMT1 (protein arginine N-methyltransferase 1); assay: small molecules binding arginine methyltransferase PRMT1 – biochemical, small-molecule microarray, 635 nm fluorescence, primary screen (AID 1088); details: higher = more signal;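 also: binding of Prmt1 protein to compounds spotted on small-molecule microarray slides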
[2] = growth effects on S. cerevisiae YJM789 – YJM789 clinical isolate, OD600, 24 h, basal, primary screen (AID 1089); details: higher = more signal, called active from +8 up or from −8 down;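 also: growth of clinical yeast isolate S. cerevisiae YJM 789 seeded 1000 cells per well; test concentration not given here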
[3] = S. pombe growth modifiers, basal conditions – strain 972, OD600, 24 h, no modulator, primary screen (AID 1090);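 also: basal condition with compound alone and no growth modifier present; test concentration not given here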; details: S. pombe 972 growth, higher = more signal, called active from +8 up or from −8 down
[4] = budding yeast growth modifiers under rapamycin – strain BY4716, OD600, 96 h, primary screen (AID 1091); also: test concentration not given here; details: S. cerevisiae BY4716 + rapamycin, higher = more signal, called active from +8 up or from −8 down
[5] = molecular target: Torsin-1A-interacting protein 2 (Homo sapiens) (UniProt Q8NFQ8); assay: small molecules binding lysate-expressed LULL1 – cell lysate, human LULL1 lysate, 635/667 nm fluorescence, primary screen (AID 1092); details: small-molecule microarray, hLULL1 lysate binding, 635 nm fluorescence; higher = more signal;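 also: probe is lysate of COS7 cells overexpressing human LULL1; score merges per-feature 667 nm fluorescence with signal-to-noise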
[6] = optical density change of DRC41 E. coli – strain DRC41, OD650, 24 h, E. coli filamentation project, primary screen (AID 1093);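 also: MC1000 strain lacking acrAB efflux and sulA so SOS filamentation is blocked; test concentration not given here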; details: E. coli DRC41 growth, higher = more signal, called active from +8 up or from −8 down
[7] = probe aLefty2 binding to arrayed compounds – biochemical, biotinylated probe, 635/667 nm fluorescence, primary screen (AID 1094); details: small-molecule microarray, higher = more signal;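 also: score merges spot fluorescence near 667 nm with spot signal-to-noise ratio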
[8] = test system: Noggin (protein binding on small-molecule microarray); assay: small molecules binding Noggin protein – biochemical, 635/667 nm fluorescence, primary screen (AID 1095); details: 635 nm fluorescence, higher = more signal;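 also: score merges 667 nm feature fluorescence with signal to noise over triplicate slides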
[9] = molecular target: Neurogenic locus notch homolog protein 3 (Homo sapiens) (UniProt Q9UM47); assay: small molecules binding NOTCH3 protein – biochemical, 635/667 nm fluorescence, primary screen (AID 1096); details: small-molecule microarray, 635 nm fluorescence, higher = more signal
[10] = probe aEGFR binding to arrayed compounds – biochemical, biotinylated probe, 635/667 nm fluorescence, primary screen (AID 1097); details: small-molecule microarray, higher = more signal;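 also: probe is a biotinylated anti-EGFR antibody binding compounds printed on slides; score combines fluorescence near 667 nm and signal to noise of each spot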
[11] = test system: Plasmodium falciparum Sir2 (PF13_0152, Sir2A); assay: Plasmodium falciparum Sir2A binding compounds – biochemical, small-molecule microarray, 635 nm fluorescence, primary screen (AID 1098); details: fluorescence 635 nm, higher = more signal;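 also: score merges spot fluorescence intensity with its signal-to-noise ratio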
[12] = probe aDKK1 binding to arrayed compounds – biochemical, biotinylated probe, 635/667 nm fluorescence, primary screen (AID 1099); details: small-molecule microarray, higher = more signal;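 also: score merges 667nm spot fluorescence with signal to noise across triplicate slides; reference of the scale not given here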
[13] = probe aCHRDL2 binding to arrayed compounds – biochemical, biotinylated probe, 635/667 nm fluorescence, primary screen (AID 1100); details: small-molecule microarray, higher = more signal
[14] = change in splice reporter luminescence, either direction, cell-based, HEK293, spliceosome inhibition project, primary screen (AID 1101); details: HEK293 splicing luciferase reporter, 24 h, higher = more signal, called active from +8 up or from −8 down;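 also: HEK293 cells carrying a splicing-competent luciferase reporter gene; test concentration not given here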
[15] = molecular target: Fibroblast growth factor 10 (Homo sapiens) (UniProt O15520); assay: compounds binding fibroblast growth factor 10 – biochemical, small-molecule microarray, 635 nm fluorescence, primary screen (AID 1102); details: FGF10 binding, fluorescence 635 nm, higher = more signal
[16] = test system: glycogen synthase kinase-3 (GSK3A per assay name; protocol says GSK3B); assay: compounds binding glycogen synthase kinase-3 – biochemical, small-molecule microarray, 635 nm fluorescence, GSK3A, primary screen (AID 1103); details: fluorescence 635 nm, higher = more signal; also: the record names both GSK3A and GSK3B
[17] = molecular target: Epidermal growth factor receptor (Homo sapiens) (UniProt P00533); assay: compounds binding epidermal growth factor receptor – biochemical, small-molecule microarray, 635 nm fluorescence, primary screen (AID 1104); details: EGFR binding, higher = more signal;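 also: score merges 667 nm emission intensity with spot signal to noise over triplicate slides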
[18] = molecular target: Follistatin-related protein 3 (Homo sapiens) (UniProt O95633); assay: compounds binding follistatin-related protein 3 – biochemical, small-molecule microarray, 635 nm fluorescence, primary screen (AID 1105); details: FSTL3 binding, higher = more signal;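 also: score merges emission near 667 nm and signal to noise per printed spot across three slides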
[19] = molecular target: Dickkopf-related protein 1 (Homo sapiens) (UniProt O94907); assay: small molecules binding DKK1 protein – biochemical, small-molecule microarray, 635 nm fluorescence scan, primary screen (AID 1106); details: higher = more signal;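 also: score merges emission near 667 nm with signal to noise over three replicate slides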
[20] = test system: Inhibin beta A chain (activin A); assay: small molecules binding activin A – biochemical, small-molecule microarray, 635 nm fluorescence scan, primary screen (AID 1107); details: INHBA, higher = more signal;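 also: mouse activin A protein probed at 4.33 µg/mL on printed slides; score merges bound-protein fluorescence near 667 nm with spot signal-to-noise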

Chain of Neurogenic locus notch homolog protein 3 (Homo sapiens) (Q9UM47 whole entry, looked up): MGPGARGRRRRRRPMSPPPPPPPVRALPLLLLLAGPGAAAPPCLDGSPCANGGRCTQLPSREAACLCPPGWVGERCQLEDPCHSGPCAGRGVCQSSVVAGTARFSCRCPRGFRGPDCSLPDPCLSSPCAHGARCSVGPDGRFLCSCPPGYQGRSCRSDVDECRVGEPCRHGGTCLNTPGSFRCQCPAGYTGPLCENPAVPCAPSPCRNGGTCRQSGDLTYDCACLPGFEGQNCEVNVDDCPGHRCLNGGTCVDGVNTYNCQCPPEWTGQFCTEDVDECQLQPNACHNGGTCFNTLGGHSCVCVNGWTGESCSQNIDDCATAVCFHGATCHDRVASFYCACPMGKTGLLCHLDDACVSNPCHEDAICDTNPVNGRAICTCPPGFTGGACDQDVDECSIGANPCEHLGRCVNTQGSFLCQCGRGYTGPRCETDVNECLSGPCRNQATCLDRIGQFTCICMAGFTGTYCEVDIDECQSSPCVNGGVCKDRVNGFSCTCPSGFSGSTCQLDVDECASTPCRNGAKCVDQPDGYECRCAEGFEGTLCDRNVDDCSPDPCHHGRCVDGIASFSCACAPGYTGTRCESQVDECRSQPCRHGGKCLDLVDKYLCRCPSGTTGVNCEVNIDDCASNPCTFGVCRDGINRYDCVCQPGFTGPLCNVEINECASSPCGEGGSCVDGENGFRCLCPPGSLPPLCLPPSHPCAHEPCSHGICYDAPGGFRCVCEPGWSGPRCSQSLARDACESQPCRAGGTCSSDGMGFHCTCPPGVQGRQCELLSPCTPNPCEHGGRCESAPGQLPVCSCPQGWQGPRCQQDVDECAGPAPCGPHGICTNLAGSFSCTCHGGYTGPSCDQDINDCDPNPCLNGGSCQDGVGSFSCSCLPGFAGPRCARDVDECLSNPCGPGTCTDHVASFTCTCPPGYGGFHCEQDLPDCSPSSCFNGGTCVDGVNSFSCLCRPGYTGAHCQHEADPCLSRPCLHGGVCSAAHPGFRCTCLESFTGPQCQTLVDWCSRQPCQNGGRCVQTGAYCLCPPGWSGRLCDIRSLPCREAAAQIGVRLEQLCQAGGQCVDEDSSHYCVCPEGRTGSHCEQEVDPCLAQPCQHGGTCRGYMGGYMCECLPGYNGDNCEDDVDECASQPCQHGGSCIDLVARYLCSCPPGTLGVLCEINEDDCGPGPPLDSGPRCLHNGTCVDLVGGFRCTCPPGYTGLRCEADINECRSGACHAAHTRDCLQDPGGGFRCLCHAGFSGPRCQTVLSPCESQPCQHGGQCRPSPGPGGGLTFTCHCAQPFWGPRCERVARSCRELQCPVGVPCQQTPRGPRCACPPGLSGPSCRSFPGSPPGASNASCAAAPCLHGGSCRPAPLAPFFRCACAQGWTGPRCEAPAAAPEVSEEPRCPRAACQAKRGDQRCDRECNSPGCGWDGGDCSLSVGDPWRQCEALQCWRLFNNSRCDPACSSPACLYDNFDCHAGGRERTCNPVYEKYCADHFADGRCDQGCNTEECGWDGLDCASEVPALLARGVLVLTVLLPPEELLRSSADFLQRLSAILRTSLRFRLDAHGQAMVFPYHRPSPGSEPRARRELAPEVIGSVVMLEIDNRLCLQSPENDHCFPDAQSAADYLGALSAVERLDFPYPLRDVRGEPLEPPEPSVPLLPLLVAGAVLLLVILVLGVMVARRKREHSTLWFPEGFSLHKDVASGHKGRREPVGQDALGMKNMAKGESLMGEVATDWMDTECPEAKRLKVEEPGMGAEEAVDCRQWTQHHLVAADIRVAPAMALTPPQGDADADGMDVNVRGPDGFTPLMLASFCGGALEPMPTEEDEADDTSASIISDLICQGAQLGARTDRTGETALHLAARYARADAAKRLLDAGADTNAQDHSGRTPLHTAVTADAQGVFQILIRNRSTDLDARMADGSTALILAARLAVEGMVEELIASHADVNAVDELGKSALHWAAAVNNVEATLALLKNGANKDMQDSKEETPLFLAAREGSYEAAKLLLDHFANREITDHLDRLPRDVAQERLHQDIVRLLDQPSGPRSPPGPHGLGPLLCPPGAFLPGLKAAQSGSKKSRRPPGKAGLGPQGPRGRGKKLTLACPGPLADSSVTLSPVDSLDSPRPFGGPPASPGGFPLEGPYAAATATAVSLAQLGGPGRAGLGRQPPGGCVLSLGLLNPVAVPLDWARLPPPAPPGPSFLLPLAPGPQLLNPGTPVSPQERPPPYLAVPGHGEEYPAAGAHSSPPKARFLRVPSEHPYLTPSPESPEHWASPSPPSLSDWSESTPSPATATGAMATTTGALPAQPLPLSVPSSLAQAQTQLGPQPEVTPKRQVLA
Chain of Torsin-1A-interacting protein 2 (Homo sapiens) (Q8NFQ8 whole entry, looked up): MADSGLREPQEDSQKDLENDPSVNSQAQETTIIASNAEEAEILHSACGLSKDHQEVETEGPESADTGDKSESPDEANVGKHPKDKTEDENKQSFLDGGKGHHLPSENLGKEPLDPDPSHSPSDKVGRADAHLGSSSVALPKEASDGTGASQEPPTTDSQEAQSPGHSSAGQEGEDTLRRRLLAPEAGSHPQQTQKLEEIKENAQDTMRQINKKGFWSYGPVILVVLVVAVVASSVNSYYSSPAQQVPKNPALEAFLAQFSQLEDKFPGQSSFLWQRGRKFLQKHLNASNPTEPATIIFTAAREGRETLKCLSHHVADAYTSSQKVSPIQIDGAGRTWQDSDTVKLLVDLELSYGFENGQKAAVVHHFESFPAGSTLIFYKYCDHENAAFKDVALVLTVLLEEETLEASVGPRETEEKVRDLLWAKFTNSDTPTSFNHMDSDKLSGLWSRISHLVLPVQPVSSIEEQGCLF
Chain of Dickkopf-related protein 1 (Homo sapiens) (O94907 whole entry, looked up): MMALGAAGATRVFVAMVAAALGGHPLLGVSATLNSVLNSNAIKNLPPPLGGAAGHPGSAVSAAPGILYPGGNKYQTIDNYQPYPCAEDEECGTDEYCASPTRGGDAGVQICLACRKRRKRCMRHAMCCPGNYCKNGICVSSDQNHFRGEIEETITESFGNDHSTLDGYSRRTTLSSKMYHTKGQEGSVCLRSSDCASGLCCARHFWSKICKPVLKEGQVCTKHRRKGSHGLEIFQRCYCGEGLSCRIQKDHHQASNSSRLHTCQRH
Chain of Fibroblast growth factor 10 (Homo sapiens) (O15520 whole entry, looked up): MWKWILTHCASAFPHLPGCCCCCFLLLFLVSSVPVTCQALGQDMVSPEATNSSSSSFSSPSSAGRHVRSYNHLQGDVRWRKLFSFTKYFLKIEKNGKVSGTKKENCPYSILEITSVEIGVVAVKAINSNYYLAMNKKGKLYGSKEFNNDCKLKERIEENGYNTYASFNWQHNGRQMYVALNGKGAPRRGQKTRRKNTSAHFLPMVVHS
Chain of Epidermal growth factor receptor (Homo sapiens) (P00533 whole entry, looked up): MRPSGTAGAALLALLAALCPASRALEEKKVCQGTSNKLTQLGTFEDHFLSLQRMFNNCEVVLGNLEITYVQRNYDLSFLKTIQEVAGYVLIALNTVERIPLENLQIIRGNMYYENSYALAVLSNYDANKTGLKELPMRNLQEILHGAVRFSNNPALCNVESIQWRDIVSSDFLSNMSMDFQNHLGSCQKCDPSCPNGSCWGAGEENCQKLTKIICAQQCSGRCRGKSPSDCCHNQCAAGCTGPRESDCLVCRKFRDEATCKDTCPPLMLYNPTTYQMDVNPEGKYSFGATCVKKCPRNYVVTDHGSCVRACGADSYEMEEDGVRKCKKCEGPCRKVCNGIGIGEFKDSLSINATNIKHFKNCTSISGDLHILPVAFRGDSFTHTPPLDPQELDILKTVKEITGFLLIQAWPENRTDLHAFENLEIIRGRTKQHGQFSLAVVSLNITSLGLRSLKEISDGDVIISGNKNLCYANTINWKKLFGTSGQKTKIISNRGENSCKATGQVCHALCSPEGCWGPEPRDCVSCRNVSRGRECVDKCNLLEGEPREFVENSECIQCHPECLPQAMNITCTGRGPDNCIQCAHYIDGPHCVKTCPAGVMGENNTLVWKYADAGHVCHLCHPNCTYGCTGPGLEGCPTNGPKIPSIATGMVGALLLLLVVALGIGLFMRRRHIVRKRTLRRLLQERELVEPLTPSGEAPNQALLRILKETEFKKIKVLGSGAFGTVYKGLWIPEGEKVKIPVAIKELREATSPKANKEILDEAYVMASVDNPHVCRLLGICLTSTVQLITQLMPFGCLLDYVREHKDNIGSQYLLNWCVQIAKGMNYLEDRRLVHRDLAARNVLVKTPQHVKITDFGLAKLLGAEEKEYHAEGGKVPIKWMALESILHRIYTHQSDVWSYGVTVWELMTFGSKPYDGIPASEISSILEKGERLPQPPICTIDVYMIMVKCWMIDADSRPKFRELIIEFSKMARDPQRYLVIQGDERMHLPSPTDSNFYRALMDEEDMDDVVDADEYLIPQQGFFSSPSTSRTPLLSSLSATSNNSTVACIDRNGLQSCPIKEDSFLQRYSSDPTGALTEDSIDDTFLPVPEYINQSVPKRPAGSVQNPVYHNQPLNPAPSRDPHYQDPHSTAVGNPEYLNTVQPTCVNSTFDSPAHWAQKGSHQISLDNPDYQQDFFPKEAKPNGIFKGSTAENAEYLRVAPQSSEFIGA
Chain of Follistatin-related protein 3 (Homo sapiens) (O95633 whole entry, looked up): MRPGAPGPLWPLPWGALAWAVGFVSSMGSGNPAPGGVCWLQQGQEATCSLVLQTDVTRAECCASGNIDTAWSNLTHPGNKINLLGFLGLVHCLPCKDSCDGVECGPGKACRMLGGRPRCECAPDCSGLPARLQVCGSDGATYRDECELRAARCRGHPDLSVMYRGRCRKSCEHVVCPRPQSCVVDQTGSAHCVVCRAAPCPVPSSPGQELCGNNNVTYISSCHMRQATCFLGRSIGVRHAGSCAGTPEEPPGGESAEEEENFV

| Compound | composite z-score [1] | z-score [2] | z-score [3] | z-score [4] | composite z-score [5] | z-score [6] | composite z-score [7] | composite z-score [8] | composite z-score [9] | composite z-score [10] | composite z-score [11] | composite z-score [12] | composite z-score [13] | z-score [14] | composite z-score [15] | composite z-score [16] | composite z-score [17] | composite z-score [18] | composite z-score [19] | composite z-score [20] |
| --- | --- | --- | --- | --- | --- | --- | --- | --- | --- | --- | --- | --- | --- | --- | --- | --- | --- | --- | --- | --- |
| Cc1ccc(S[C@]2(C(=O)NCCN3CCOCC3)CC(=O)N(C3CCCCC3)[C@@H]2c2ccc(CO)cc2I)cc1 | 1.53 | -0.376 (inactive) | 0.174 (inactive) | 1.28 (inactive) | 3.23 | -0.385 (inactive) | -0.0512 | 0.824 | 1.07 | -0.313 | 0.567 | -0.69 | -0.13 | -0.341 (inactive) | 1.29 | 1.19 | 0.0803 | 1.19 | -0.0675 | 0.714 |
| O=C1N(Cc2ccccc2)c2ccccc2[C@H]2OC(c3ccc(OCCCO)cc3)=N[C@@]12Cc1ccccc1 | 1.54 | -0.915 (inactive) | -0.469 (inactive) | 6.52 (inactive) | 2.58 | -0.905 (inactive) | -0.0058 | 1.54 | 1.1 | -0.0525 | 1.53 | 0.655 | 0.794 | -0.385 (inactive) | 1.16 | 1.29 | 0.279 | 0.582 | 0.194 | 0.925 |
| CCCC[C@@H](O)C1=C(COC)Cn2c(=O)n(-c3ccccc3)c(=O)n2[C@H]1CO | -0.0379 | -1.48 (inactive) | -1.13 (inactive) | -0.721 (inactive) | -0.0333 | 2.84 (inactive) | -0.246 | -0.102 | -0.62 | -0.203 | -0.0092 | -0.399 | -0.318 | -0.446 (inactive) | 0.035 | 0.0617 | -0.464 | -0.0013 | -0.184 | 0.749 |
| CCc1cccc(NC(=O)O[C@H]2[C@H](OC(=O)Nc3ccc4c(c3)OCO4)[C@H](OC(=O)Nc3ccc4c(c3)OCO4)[C@@H](OC)O[C@@H]2CO)c1 | 1.55 | 1.5 (inactive) | 1.09 (inactive) | 7.36 (inactive) | 3.05 | 0.641 (inactive) | 0.0386 | 0.795 | 1.08 | -0.13 | 1.44 | -0.154 | 0.226 | -1.34 (inactive) | 0.699 | 1.32 | -0.438 | 0.791 | 0.129 | 0.627 |
| NC(=O)NCC#Cc1ccc2c(c1)[C@]1(C(=O)N2)[C@H](C(=O)N2CCCCCCC2)[C@H]2C(=O)O[C@H](c3ccccc3)[C@H](c3ccccc3)N2[C@@H]1c1ccc(O)cc1 | 1.55 | 0.463 (inactive) | 1.06 (inactive) | 1.47 (inactive) | 2.56 | -0.284 (inactive) | 1.65 | 1.85 | 1.15 | 0.944 | 1.63 | 2.7 | 1.47 | -0.15 (inactive) | 1.4 | 0.919 | 1.27 | 1.51 | 1.63 | 1.49 |
| O=C1C2C=CC(C(O)c3cccc(O)c3)N(Nc3ccccc3F)C2C(=O)N1c1ccccc1 (stereo not given) | 0.788 | -25 (active) | -8.06 (active) | -1.5 (inactive) | 1.88 | 1.94 (inactive) | -0.192 | -0.171 | 0.552 | -0.13 | 1.86 | -0.143 | 0.247 | -3.1 (inactive) | -0.177 | -0.127 | -0.175 | 0.338 | -0.128 | 0.452 |
| CC(=O)n1cc(C(O)C2C=CC3C(=O)N(c4ccccc4)C(=O)C3N2Nc2ccccc2F)c2ccccc21 (stereo not given) | 0.799 | -0.626 (inactive) | -0.169 (inactive) | -1.6 (inactive) | 2.51 | 1.01 (inactive) | -0.138 | -0.872 | -0.382 | -0.146 | 1.76 | -0.167 | 0.483 | -1.68 (inactive) | -0.191 | -0.0798 | -0.801 | -0.638 | -1.18 | -0.551 |
| C=CC[C@]1(C(=O)OC)N=C(c2ccc(OCCCO)cc2)O[C@H]1c1ccccc1N=[N+]=[N-] | 1.54 | -0.747 (inactive) | -0.652 (inactive) | 1.35 (inactive) | 3.36 | -0.225 (inactive) | 0.529 | 1.41 | 1.08 | 0.686 | 1.54 | 1.21 | 0.865 | -1.4 (inactive) | 1.25 | 1.31 | 1.19 | 1.37 | 1.26 | 0.826 |
| CCOC(=O)C1=CC[C@@H](c2ccccc2)N(S(=O)(=O)C[Si](C)(C)C)[C@H]1c1ccccc1 | 1.08 | -0.514 (inactive) | 0.984 (inactive) | 0.416 (inactive) | 2.26 | -0.453 (inactive) | 0.138 | 0.291 | 1.09 | 0.154 | 1.09 | 0.319 | -0.0475 | -1.02 (inactive) | 0.78 | 0.651 | 0.461 | 1.37 | 0.405 | 0.193 |
| CN1C(=O)C2C(C1=O)C1C=C(c3ccc(CO)cc3)C2C(c2cccs2)N1C (stereo not given) | -0.27 | -0.208 (inactive) | -2.24 (inactive) | 1.33 (inactive) | 0.989 | 1.24 (inactive) | -0.072 | -0.518 | -0.133 | 0.637 | 0.609 | 0.0014 | 0.381 | -0.516 (inactive) | -0.0606 | 0.378 | -0.2 | -0.164 | -0.0556 | 0.779 |
